Screening results: PubChem BioAssay, National Center for Advancing Translational Sciences (NCATS)
Only some compounds are listed: those with a hit (about 3.5% of all), similar ones and a draw of the others.
NS1 inh = blocks influenza NS1 protein function; Potency, µM (doses to about 46.1 µM); 270,000 compounds, 0.4% hits; AID 2326; calls by dose curve; also: actives are rising curves; nearly all actives have a fitted effect of over 50% in size
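Recovery from NS1-induced slow growth read by OD600 in budding yeast switched to galactose assay medium (pH 6.0, -URA) at 1:100 dilution. Compound 23 nl per well; the matching strain lacking NS1 serves as control.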
Tb PYK inh = T. brucei pyruvate kinase inhibition; TbPYK enzyme, Kinase-Glo Plus ATP luminescence, 45 min; Potency, µM (titrated, usually from 76.8 µM), hits mostly inhibitors; 410,000 compounds, 0.12% hits; also: nearly all actives have a fitted effect of over 50% in size
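Activity of T. brucei pyruvate kinase was followed by Kinase-Glo Plus luminescence after the enzyme reacted 45 min at room temperature with 130 uM ADP (final) and substrate. Test compounds were added before ADP at multiple concentrations.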
LmPK inh = inhibitors of Leishmania mexicana pyruvate kinase. Q27686. purified LmPK, Kinase-Glo ATP luminescence, 1 h. Potency, µM (series often up to 57.5 µM), most hits filed as inhibitors. 290,000 compounds, 0.37% hits
Target sequence (Q27686 whole entry, looked up): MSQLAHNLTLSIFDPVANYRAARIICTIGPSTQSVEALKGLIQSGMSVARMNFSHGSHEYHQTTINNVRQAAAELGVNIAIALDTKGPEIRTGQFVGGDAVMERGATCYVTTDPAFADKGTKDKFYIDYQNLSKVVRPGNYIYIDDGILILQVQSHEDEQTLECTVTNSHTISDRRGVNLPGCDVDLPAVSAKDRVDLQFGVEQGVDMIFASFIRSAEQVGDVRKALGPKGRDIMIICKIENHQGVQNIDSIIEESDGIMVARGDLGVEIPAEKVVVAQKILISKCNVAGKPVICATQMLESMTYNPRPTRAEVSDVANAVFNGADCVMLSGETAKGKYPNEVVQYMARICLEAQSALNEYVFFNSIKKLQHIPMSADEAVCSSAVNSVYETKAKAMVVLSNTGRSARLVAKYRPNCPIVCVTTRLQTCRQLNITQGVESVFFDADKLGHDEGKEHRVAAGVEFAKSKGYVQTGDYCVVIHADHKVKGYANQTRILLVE
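0.1 nM LmPK, 0.5 mM PEP, 0.1 mM ADP; 50 mM imidazole pH 7.2, 7 mM MgCl2, 50 mM KCl; 1 h RT. Kinase-Glo luminescence readout, normalized to no-enzyme (full inhibition) and uninhibited wells.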
Sm TGR block = blocks Schistosoma mansoni thioredoxin glutathione reductase | Q962Y6 | purified TGR, DTNB reduction, TNB absorbance 405 nm | Potency, µM (highest dose often 114 µM), usual class: inhibitors | 360,000 compounds, 3% hits | AID 485364; also: nearly all actives have a fitted effect of over 60% in size
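TGR 20 nM + NADPH 100 uM (dispensed conc.), cpd preinc 15 min RT; start with NADPH (500 uM addition) then DTNB (15 mM addition). Kinetic TNB absorbance, 405 nm filter. Four-parameter Hill fit across titration.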
Giardia FBPA inh = inhibitors of Giardia lamblia fructose-1,6-bisphosphate aldolase; Potency, µM (doses to about 59.6 µM), hits mostly inhibitors; 290,000 compounds, 0.71% hits; purified Giardia FBPA; A8B2U2; also: nearly all actives have a fitted effect of over 55% in size
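Giardia FBPA (40 nM reagent) was preincubated 10 min at RT with compound (up to 57.5 uM final), then substrate plus GAPDH/TPI/NAD/arsenate coupling system with diaphorase/resazurin was added; resorufin fluorescence (525/598 nm) was read after 20 min.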
RE007 growth inh = less growth of the S. pombe RE007 Vpr strain. S. pombe RE007 Vpr strain, BacTiter-Glo ATP luminescence, 24 h. Potency, µM (titrated, usually from 92.2 µM), actives largely listed as inhibitors. 360,000 compounds, 0.21% hits. AID 651644; active = well fitted falling curve with a large enough effect; inconclusive = small, poorly fitted or top-dose-only effect; inactive = no such curve, though single readings can be large or run the other way; also: nearly all actives have a fitted effect of over 50% in size
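Fission yeast strain RE007, carrying one chromosomally integrated HIV-1 vpr copy, was seeded at OD 0.01 in PMG+AL medium with 23 nL pinned compound. After 24 h at 30 °C and 99% humidity, viability was read by BacTiter-Glo luminescence.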
Hits are given with their value; . = inactive; ? = inconclusive; / = not tested or not shown; [ ] = another dose, or the depositor's remark. Unless noted, calls follow the shape of the dose curve; as a rule, active = well fitted curve in the direction sought with a large enough effect; inconclusive = small, poorly fitted or top-dose-only effect, or another doubt; inactive = no such curve, though single readings can be large; an effect the other way counts as inactive or inconclusive.

SMILES | NS1 inh | Tb PYK inh | LmPK inh | Sm TGR block | Giardia FBPA inh | RE007 growth inh
CC1CN(C(=O)/C=C/c2ccc([N+](=O)[O-])s2)CC(C)O1 (stereo not given) | / | . | . | 20µM | . | .
CCc1ccc(N2C(=O)NC(=O)/C(=C\c3cccn3CCOc3ccc(C(C)C)cc3)C2=O)cc1 | . | . | . | ? | . | .
O=c1[nH]c2ccccc2c(O)c1O | . | ? | . | ? | 4µM | .
COc1ccccc1-c1cc(C(F)(F)F)nc(S(C)(=O)=O)n1 | . | . | . | 28.2µM | . | .
N#Cc1c(-c2ccccc2)cc(C2CC2)nc1N | . | . | . | . | . | .
COC(=O)c1ccccc1-n1c(CCC(=O)O)ccc1-c1ccccc1 | . | . | . | 45µM | . | .
COc1ccc(NC(=O)c2oc3ccccc3c2NC(=O)C23CC4CC(CC(C4)C2)C3)c(OC)c1 | / | . | / | . | / | /
CCCSC1=C(C#N)C(c2ccc(OC)cc2)C2=C(CC(C)(C)CC2=O)N1 (stereo not given) | . | . | . | . | . | .
CCCCN(CC)CCCNC(=O)c1cc2c(=O)[nH]c3ccccc3c2s1 | . | . | . | 45µM | . | .
Cc1nn2c(NCc3ccccn3)c3c(nc2c1-c1ccccc1)CCC3 | . | . | . | 25µM | . | .
O=C(CCl)N=c1sccn1Cc1cccc2ccccc12 | . | . | . | 25µM | . | .
c1cncc(-c2csc(-c3cccnc3)n2)c1 | . | . | . | . | . | .
C=C1C(=O)O[C@@H]2[C@H]1[C@@H](OC(=O)/C(C)=C/C)C/C(C)=C\C(=O)/C=C(\C)[C@@H]2O | . | . | . | 5.62µM | . | .
O=c1[nH]c2ccccc2c(O)c1-[n+]1ccccc1 | . | . | . | . | . | .
COc1ccc(NC(=O)C2CCCO2)cc1 (stereo not given) | . | . | . | . | . | .
CCOc1ccccc1NC(=O)/C=C/C(N)=O | . | . | . | 3.98µM | . | .
CCCCc1ccc(C(=O)O)nc1 | . | . | / | . | 16µM | .[18.4 µM]
CC(C)C[C@@H](CN(C)N=O)N(C[C@H](Cc1ccccc1)N(CCc1ccccc1)N=O)N=O | . | . | . | 40µM | . | .
Cn1nccc1C(=O)N/N=C/c1ccccc1[N+](=O)[O-] | . | . | ? | . | . | .
O=C(NCC(c1ccco1)N1CCOCC1)c1ccc([N+](=O)[O-])cc1 (stereo not given) | / | . | .[11.5 µM] | 3.98µM | . | .
Cc1ccccc1C(=O)NC(=S)Nc1sc2c(c1C#N)CCC(C)C2 (stereo not given) | . | . | . | . | . | .
CN(O)/C=N/C(=S)Nc1ccc(Cl)cc1Cl | . | . | . | 0.562µM | ? | .
O=[N+]([O-])c1cc(Cl)ccc1-c1nc(-c2ccncc2)no1 | . | . | . | . | . | .
CCN(C(=O)Cn1c(=O)oc2cc(S(=O)(=O)N3CCCCC3)ccc21)c1ccccc1 | / | . | / | . | / | /
COc1ccc(N2C(=O)[C@@H]3[C@H](C2=O)[C@H]2c4ccccc4C=CN2[C@@H]3C(C)=O)cc1 | . | . | . | 40µM | ? | /
SMILES | NS1 inh | Tb PYK inh | LmPK inh | Sm TGR block | Giardia FBPA inh | RE007 growth inh
COc1ccc(N2CCC(CNS(=O)(=O)c3cccc(C(F)(F)F)c3)C2)cc1 (stereo not given) | ? | . | . | 31.6µM | ? | .
O/N=C\c1ccc2noc(-c3ccc(Cl)cc3)c2c1 | . | . | . | . | . | .
O=[N+]([O-])c1ccc(Sc2ncccn2)c([N+](=O)[O-])c1 | . | . | . | 10µM | . | ?
O=C(O)CNC(=O)CCCn1nnc2ccccc2c1=O | . | . | . | . | . | .
CCCCCCCC#Cc1ccccc1/C=N/S(=O)c1ccc(C)cc1 (stereo not given) | . | 20µM | . | ? | .[12.9 µM] | ?
O=C(c1cccc(F)c1)N1CCC(c2c[nH]c3ccccc23)(c2c[nH]c3ccccc23)CC1 | / | . | / | . | / | /
Nc1cccc(-c2nc3ccccc3s2)c1 | . | . | 14µM | . | . | ?
COc1ccc(N(C(=O)/C=C\C(=O)Nc2ccc(C)cc2)C(C(=O)NCc2ccco2)c2ccc(C)cc2)cc1 (stereo not given) | / | . | / | 45µM | / | /
CC(=O)N(CC(O)CO)c1c(I)c(C(=O)NCCO)c(I)c(C(=O)NCC(O)CO)c1I (stereo not given) | / | . | / | / | / | /
Cc1nc2ccc(S(=O)(=O)NC(C(=O)NCc3ccc(Cl)cc3)C(C)C)cc2s1 (stereo not given) | / | . | / | . | / | /
N#Cc1ccc(NC(=O)c2ccc3c(c2)nnn3C2CCCC2)cc1 | / | . | / | 4.5µM | / | /
O=C1c2oc3ccccc3c(=O)c2C(c2cccnc2)N1CCCN1CCOCC1 (stereo not given) | . | . | . | 45µM | . | .
O=C(NC(=S)Nc1ccc(N2CCOCC2)cc1)c1cncc(Br)c1 | . | . | . | 13µM | ? | .
O=C(c1cc2cc(F)ccc2[nH]1)N1CCN(C(=O)c2ccco2)CC1 | . | . | . | 39.8µM | / | .
O=C(C[n+]1cn(C(F)F)c2ccccc21)c1ccc(Br)cc1 | . | . | . | 4µM | . | .
C#CCNC(=O)C1=C[C@H](c2csc3ccccc23)C[C@H](OCCCCO)O1 | . | . | . | 45µM | . | .
CC(=O)c1cccc(NC(=O)CSc2nnc(C(C)N(C)C)n2-c2ccc(F)cc2)c1 (stereo not given) | . | . | . | . | . | .
Cn1ccc2c(-c3ccc(C(=O)O)cc3)cc3c(c21)C1CCC3C1 (stereo not given) | / | . | / | / | / | 45µM
O=C(/C(=C/O)N=Nc1ccc(Cl)cc1)c1ccncc1 | . | . | . | . | / | 20µM
CC(=Nc1ccccc1N)c1c(C)cc(=O)n(O)c1O | / | / | / | / | 16µM | /
O=C(Nc1cccc(Cl)c1)c1cc(N=Nc2ccc([N+](=O)[O-])cc2Cl)ccc1O | . | ? | 14.1µM | . | . | .
O=[N+]([O-])c1ccccc1CNCCCCCO | / | . | / | 50µM | / | .
O=C(NNC(=S)Nc1ccc(Br)cc1Cl)c1ccncc1 | . | . | . | . | . | .
O=c1cnc2cnc(Nc3ccccc3)nc2n1Cc1cccs1 | / | / | / | / | . | /
COc1ccc(C(=O)Nc2ccc(N3CCCC3)cc2)cc1 | . | . | . | 56µM | . | .
O=c1[nH]c(C2CCCN(S(=O)(=O)c3ccccc3)C2)nc2c1nnn2Cc1ccccc1 (stereo not given) | . | . | . | 89µM | . | .
O=C(CSc1nc2ccsc2c(=O)n1Cc1ccccc1Cl)NCc1ccc(F)cc1 | / | . | / | . | / | /
